High-throughput results deposited in PubChem by Broad Institute.
Shown is part of a subset that was picked to be rich in hits.
Tg IFNy HTS – T. gondii growth inhibition with IFN-gamma, primary screen, cell-based. Toxoplasma gondii growth in IFN-gamma-treated host cells; stronger effect = lower value. AID 1259416, 2018. activity change, negative = inhibition, % (concentration not given with the values). hit rate 3.8% among 69,000; in the data active = activity change below about -70%, passing the limit was not always enough;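 also: host cells are HeLa cells infected with Toxoplasma gondii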
Hits are given with their value; n = inactive; ! = repeats disagree.

SMILES | Tg IFNy HTS
COc1ccc2c(c1)OC(C)CN(CC(=O)NCC(c1ccncc1)N1CCOCC1)C2 (stereo unspecified) | n
CCOc1cccc(C2c3[nH]c4ccccc4c3CCN2C(=O)COc2ccccc2)c1 (stereo unspecified) | n
Cc1ccc2[nH]cc(CCN3CC(C(=O)NC4CCCCCCC4)CC3=O)c2c1 (stereo unspecified) | n
CN1c2ccc(-c3ccccc3)cc2[C@@H]2[C@@H](CCN2C(=O)CC2CC2)[C@@H]1CO | n
Cc1nc(SCC(=O)NCc2ccc3c(c2)OCCCO3)n[nH]1 | n
CCOC(=O)C1CCN(C(=O)c2oc3ccc4c(c3c2C)C(O)CC2(CCCCC2)O4)CC1 (stereo unspecified) | -81
O=C(CCn1ncc2c1CCCC2)N1CCCC1c1ccc(Nc2ccc(F)cn2)cn1 (stereo unspecified) | n
Cc1nnsc1C(=O)N1CCC(c2n[nH]c(=O)n2Cc2ccccc2)CC1 | n
CC1C(c2ccccc2)N(C)C(c2ccccc2)CC1(O)Cc1ccccc1 (stereo unspecified) | -85
Cc1ccc(Cl)cc1NS(=O)(=O)c1cc2c3c(c1)CCN3C(=O)CC2 | n
CC(C)N1CCN(C(=O)c2cc3c(c4ccccc4n3C(C)C)n2C(=O)N(C)C)CC1 | n
COc1ccc(-c2c(C#N)c(N)nc3c2CCc2ccccc2-3)cc1OC | -86
CC1=C(C(=O)NCCCN2CCCC2=O)C2(CCN(S(=O)(=O)c3cccs3)CC2)OC1=O | n
CC(C)(C)OC(=O)N1CCCC(c2ccnc3cc(-c4cccc(F)c4)nn23)C1 (stereo unspecified) | n
Cc1cc(Cl)ccc1OCCCC(=O)NO | -83
COC1CC2(CCN(S(=O)(=O)C3CC3)CC2)c2ccc(C)cc21 (stereo unspecified) | n
CC(=O)c1c(C)nn(CC(=O)N2CCCC3(CC2)CNC(=O)O3)c1C (stereo unspecified) | n
CCOc1ccc2nc(-c3nccn3CCOC)ccc2c1 | n
NC(=O)C1(N2CCCCC2)CCN(c2ncc(NC(=O)c3ccc(Cl)cc3)cc2C(=O)O)CC1 | n
CCn1c(C(=O)N2CCCC2)cc2cc(S(=O)(=O)N(C)C)ccc21 | n
CCN1CCN(CCCNc2nc(-c3ccc(Cl)cc3)nc3ccccc23)CC1 | n
COc1ccc(C(=O)NCCc2csc(-c3cccc(F)c3)n2)cc1OC | n
CNC(=O)c1ccccc1Sc1ccc2c(/C=C/c3ccccn3)n[nH]c2c1 | -75.3!
CCOc1ccc(-n2cnnc2)cc1-n1cccc1 | -74
CN(Cc1ccccc1)Cc1cc(C(=O)N(C)Cc2nccn2C)no1 | n
SMILES | Tg IFNy HTS
COC(=O)c1c(NCc2ccc(F)cc2F)c2cc(F)ccc2[nH]c1=O | n
CCOCC12CCCOC1CCN(Cc1ccc(C)s1)C2 (stereo unspecified) | -88.4
CC(C)c1ccc(S(=O)(=O)N2C[C@@H]3OCCN(c4ncc(F)cn4)[C@H]3C2)cc1 | n
CSc1cccc(NC(=O)CN2C(=O)CCc3cc(S(=O)(=O)N4CCCC4)ccc32)c1 | n
Cc1ccc2[nH]c(-c3nc(CCN(C)C(=O)c4ccncc4)no3)cc2c1 | n
CC(CC1=CCN(CC(=O)N(C)C)CC1)NC(=O)c1ccco1 (stereo unspecified) | n
COCC(=O)Nc1ccccc1-c1cccc(NC(C)=O)c1 | n
O=C(C1CCCO1)N1CCC(n2nc(-c3ccccc3)oc2=O)CC1 (stereo unspecified) | n
CCCOc1ccc2nc(NC(=O)OC)[nH]c2c1 | -73.0!
COc1ccc(S(=O)(=O)N2C[C@@H]3OCCN(c4ncc(F)cn4)[C@H]3C2)cc1 | n
COc1ccc(CNc2nccc(N3CCC(O)CC3)n2)c(OC)c1 | n
C=CCNC(=O)C1(Cc2cccc(-c3cncnc3)c2)CCN(C(=O)c2cnccn2)CC1 | -93
O=C(CCC1Nc2c3ccccc3nc(=S)n2C1=O)NCc1cccc(Cl)c1 (stereo unspecified) | n
c1ccc(C[C@@H]2[C@H](OCC3CC3)CCN2Cc2ccco2)cc1 | n
CN(C)CCCOc1cccc(C(=O)O)c1 | n
CCCCCCCc1nc2c(=O)[nH]c3ccccc3c2o1 | n
COCCNC(=O)c1cn(C[C@@H]2CCCN(C(=O)c3ccccn3)C2)nn1 | n
COc1cccc(OCCN2CCN(c3ncnc4c3CCNC4)CC2)c1 | n
Cc1nc(Cn2nc(C3CCNCC3)n(Cc3ccccc3)c2=O)co1 | n
Cc1ccc(C)c(NC(=O)C(=O)NCCc2csc(-c3ccc(F)cc3)n2)c1 | n
Cc1cc(NC(=O)N2CCC3(CC2)Nc2ccccc2-n2cccc23)ccc1Br | -116.4
CCN1CCN(C(=O)c2cccc(NC(=O)C3CCCC3)c2)C(C)C1=O (stereo unspecified) | n
CCCCN(Cc1ccccc1)C(=O)c1cc2cccnc2n(Cc2ccccc2F)c1=O | n
